Shown are actives, neighbours in structure and some others; about 14% of the full set was active somewhere.
Shiga inhibitor: inhibitors of Shiga toxin in Vero cells | inhibition, % at 38.7 µM | AID 2315 | Vero cells, Shiga toxin protein synthesis inhibition reporter | 290,000 tested, 9.2% active; in the data active = inhibition mostly above about 28%, no sharp cut-off; inactive = mostly below about 43%; note: 0% is about no effect
FBPA Giardia inh: inhibitors of Giardia lamblia fructose-1,6-bisphosphate aldolase; A8B2U2; purified Giardia FBPA; Potency, µM (doses to about 59.6 µM), for the others: top-dose activity, negative = inhibition, usual class: inhibitors; 290,000 tested, 0.71% active; AID 2451; note: potency is the fitted concentration of half-maximal effect; % is set by controls: 0 for no effect and ±100 for the full control effect; nearly all actives have a fitted effect of over 55% in size
Target sequence (A8B2U2 whole entry, looked up): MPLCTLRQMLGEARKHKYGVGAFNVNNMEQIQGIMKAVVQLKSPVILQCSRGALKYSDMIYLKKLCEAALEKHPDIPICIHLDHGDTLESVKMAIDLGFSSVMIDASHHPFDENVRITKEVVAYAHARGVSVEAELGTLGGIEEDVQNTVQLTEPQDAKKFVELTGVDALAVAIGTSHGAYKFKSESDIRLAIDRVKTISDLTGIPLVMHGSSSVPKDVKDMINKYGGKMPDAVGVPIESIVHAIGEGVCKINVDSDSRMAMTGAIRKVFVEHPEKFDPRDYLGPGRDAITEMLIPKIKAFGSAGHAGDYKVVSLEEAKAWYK
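40 nM FBPA preincubated 10 min at RT with compound (up to 57.5 uM final), then substrate plus GAPDH/TPI/NAD/arsenate coupling and diaphorase/resazurin added. Fluorescence read after 20 min at RT, 525/598 nm.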
CHX counter: counter-screen for Shiga toxin inhibitors: cycloheximide protein synthesis inhibition | cell reporter, cycloheximide protein synthesis inhibition counterscreen | max response, % | 300,000 tested, 12% active | AID 2314; in the data active = max response mostly above about 13%, no sharp cut-off; inactive = mostly below about 14%; note: read at 38.3 µM for the half of the compounds with a filed dose; 0% is about no effect
NS1 inh: blocks influenza NS1 protein function | Potency, µM (top dose mostly 46.1 µM), without a hit: at the top dose activity, positive = more growth | 270,000 tested, 0.4% active; calls by dose curve; note: potency is the fitted concentration of half-maximal effect; actives are rising curves; nearly all actives have a fitted effect of over 50% in size
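In this qHTS, NS1 from influenza A is expressed in budding yeast, where it slows growth. Cells are switched from glucose to 2% galactose medium (pH 6.0, -URA), treated with compound, and growth recovery is read at OD600.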
LmPK inh: blocks Leishmania mexicana pyruvate kinase activity; Q27686; purified LmPK, Kinase-Glo ATP luminescence, 1 h; Potency, µM (doses to about 57.5 µM), for the others: at the highest dose activity change, negative = inhibition, usual class: inhibitors; 290,000 tested, 0.37% active; AID 1721; note: potency is the fitted concentration of half-maximal effect; % is set by controls: 0 for no effect and ±100 for the full control effect
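qHTS format; LmPK 0.1 nM; substrates PEP 0.5 mM and ADP 0.1 mM. One-hour room-temperature incubation, then coupled luciferase luminescence; 0.5 nM enzyme wells mark activation.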
An asterisk follows results filed as active; i = inactive; u = inconclusive; x = no result given; [ ] = another dose, or the depositor's remark. Unless noted, calls come from the whole dose curve; as a rule, active = well fitted curve in the direction sought with a large enough effect; inconclusive = small, poorly fitted or top-dose-only effect, or another doubt; inactive = no such curve, though single readings can be large; an effect the other way counts as inactive or inconclusive.

SMILES | Shiga inhibitor | FBPA Giardia inh | CHX counter | NS1 inh | LmPK inh
Cc1ccc(C)c(N2CCN(CCCNC(=O)Cn3c(=O)c4cccn4c4cccnc43)CC2)c1 | -11 | 8% | -3 | 8% | 2%
CC1(C)SC2c3ccccc3C(=O)N2[C@@H]1C(=O)O (some centres undefined) | -3 | u | 11 | 1% | 0%
O=C(Nc1ccc2oc(-c3cccnc3)nc2c1)c1cc2ccccc2o1 | 11 | -6% | -6 | -23% | -6%
CSc1nc(-c2ccco2)nn1C(=O)c1ccc(C)cc1 | 2 | -14% | -2 | -44% | -2%
CO[C@H]1COC(=O)[C@H]2CCCN2C(=O)C/C=C\[C@@H](C)[C@H](OC)COC(=O)C/C=C\[C@@H]1C | x | 0%[12.9 µM] | x | x | x
Cc1cc2nc(-c3ccc(SCC(=O)Nc4nccs4)nc3)[nH]c2cc1C | 15 | 2% | 39* | 2% | 2%
C/C(=N\Nc1nnc2c3ccccc3n(C)c2n1)c1ccc(C)o1 | 29 | -8% | 13 | -15% | -2%
O=C(O)COc1ccc(/C=C/c2ccc3cccc([N+](=O)[O-])c3n2)cc1 | 13 | -18% | -2 | 6% | -1%
COc1cccc(NC(=O)CN(C)C(=O)c2c(-c3ccccc3)noc2C)c1 | 11 | x | 1 | 7% | -1%
CCOc1ccc(CN2C(=O)c3ccccc3Sc3ccc(C(=O)NCc4ccc5c(c4)OCO5)cc32)cc1 | 1 | x | 4 | x | x
O=C(CN1C(=O)COc2ccc(S(=O)(=O)N3CCOCC3)cc21)Nc1cccc(Cl)c1 | -13 | x | 0 | 8% | -1%
CO/N=C1/[C@H]2O[C@@H]2[C@@H](O)[C@H]2[C@H]1CCn1c(=O)n(-c3ccccc3)c(=O)n12 | x | 1%[12.9 µM] | x | x | x
O=c1[nH]cnc2c1ncn2C1OC(CO)C(O)C1O (centres undefined) | x | -2% | x | x | x
CN(C)c1ccc(-c2n(C)c3ccccc3[n+]2C)cc1 | 52* | u | 27* | 6% | -3%
C=CCC1(CC=C)CCCN1C(=O)c1cc(COc2ccc(F)c(F)c2)on1 | 12 | -14% | 3 | -30% | -2%
O=S(=O)(c1ccc(F)cc1)N1CCN(c2nc(-c3ccccc3)nc3cc(Cl)ccc23)CC1 | -3 | x | -1 | x | x
CC(C)(C)c1ccc(OCCOCCn2cnc3ccccc3c2=O)cc1 | 55 | -13% | 35* | -8% | 3%
Cc1ccccc1-c1nc2cc(N)ccc2o1 | 87* | 4% | 55* | -45% | -19%
C/C(CC(=O)NCCN1CCOCC1)=N\NC(=O)c1ccncc1 | 15 | u | 1 | 4% | 6%
Cc1[nH]c2ccccc2c1C(=O)C(=O)NC1CC1 | 94* | x | 48* | 16% | -7%
Cc1ccccc1C(=O)c1cccn1CC(=O)NCc1ccccc1 | 30* | 8% | 26* | x | 6%
NCCC(=O)N[C@H](Cc1cnc[nH]1)C(=O)O | x | -2% | x | x | x
O=C(O)CCC(=O)NCCn1c(-c2ccccc2)csc1=Nc1ccccc1 | 49 | -1% | 19* | -10% | 0%
Cc1nn(CCOc2ccccc2)c(=O)n1-c1ccc(F)cc1 | 62* | 9% | 32* | 5% | -1%
CC1CN(Cc2cc(=O)oc3cc(O)c(Cl)cc23)CC(C)O1 (centres undefined) | -3 | 21% | -5 | -14% | 3%
SMILES | Shiga inhibitor | FBPA Giardia inh | CHX counter | NS1 inh | LmPK inh
CSc1nc(-c2ccccc2)nn1C(=O)c1ccc(C)cc1 | 65 | 1% | 15* | -18% | -3%
CCOc1ccc(NC(=O)CCC(=O)c2ccc(F)cc2)cc1 | -7 | -2% | 2 | -2% | -4%
CCn1c(N)c(C(=O)Nc2ccccc2C(=O)OC)sc1=S | 21 | -6% | 1 | -124% | 0%
CC(C)c1c(C(=O)N/N=C/C2CC=CCC2)nnn1-c1nonc1N (centres undefined) | -10 | x | 0 | 0% | -5%
COc1ccc(/C=C\C(=O)Nc2ccccc2C(=O)O)cc1OC | x | -3% | x | x | x
Cn1c2cc(S(C)(=O)=O)sc2c2cnn(Cc3ccccc3F)c(=O)c21 | -2 | x | -7 | x | x
CCn1cc(C(=O)NCc2ccco2)c2cc(OC)c(OC)cc2c1=O | -8 | -10% | 21* | -13% | -3%
O=C(NCc1n[nH]c(=S)n1-c1ccccc1Cl)c1ccc(S(=O)(=O)N2CCCCC2)cc1 | 6 | -13% | 7 | -5% | -7%
CN(CCc1ccccn1)c1ncnc2[nH]ncc12 | 33* | -7% | 19 | -1% | -13%
Cc1ccc(-n2c(C)cc(C(=O)CN3CCOCC3)c2C)cc1C | 32 | 0% | 21 | x | -1%
COC(=O)c1cc(C#N)c(N(C)Cc2ccccc2)nc1C | 37 | 4% | 30* | -1% | -2%
CC1CCCN(CCOc2cccc(Oc3ccccc3)c2)C1 (centres undefined) | x | u | -4 | -38% | -2%
Cc1ccc(S(=O)(=O)/N=C(\N)Nc2nc(C)c3ccccc3n2)cc1 | 16 | -1% | 21* | 13% | 1%
Cc1nn(-c2ccc(N3CCCCC3)nn2)c(C)c1CCC(=O)Nc1cc(F)ccc1F | 45* | 28% | 48* | -12% | -4%
COC(=O)C1CC1C(NC(=O)[C@@H]1CCCN1)c1ccccc1 (some centres undefined) | x | 2% | x | x | x
Cc1cccc(N(C(=O)CNC(=O)c2ccco2)C(C(=O)NC2CCCC2)c2cccnc2)c1C (centres undefined) | 9 | x | -2 | 1% | -7%
COc1cc2c(cc1OC)C1O[C@](c3ccsc3)(C2)OC2=C1C(=O)CC(C)(C)C2 | i | -14%[12.9 µM] | 0 | 1% | -4%[11.5 µM]
c1ccc(Oc2cc(-n3cccn3)ncn2)cc1 | 74* | -1% | 54* | -3% | u
Cc1cc(C)cc(-n2ncc3c2CCCC3NC(=O)c2ccccc2N2CCOCC2)c1 (centres undefined) | -11 | 8% | -2 | -56% | 3%
CC(=O)c1cc(NC(=O)c2ccc(C)cc2)c(=O)oc1/C=C/N(C)C | 52* | -2% | 48* | 2% | 1%
CC1=C(CC(=O)c2ccccc2)C(=O)c2ccccc2C1=O | 87* | -28% | 36* | -15% | -2%
CCCN1CCCc2ccccc21 | -8 | -16% | 1 | 4% | -2%
N#Cc1cccc(NC(=O)NCCc2c[nH]c3ccccc23)c1 | -10 | 0% | -4 | -11% | -2%
OCC#Cc1cnc2ccccc2c1 | 21 | 4% | 26* | -5% | 0%
O=C(CCCO)N/N=C/c1ccccc1[N+](=O)[O-] | 39* | 3% | 1 | 7% | -2%
SMILES | Shiga inhibitor | FBPA Giardia inh | CHX counter | NS1 inh | LmPK inh
O=C(O)C(=Cc1ccc(-c2ccccc2)cc1)C(=O)O | x | x | x | -13% | x
O=C(OCCN1CCOCC1)c1ccc2c(c1)OCCO2 | 75* | -2% | 53* | 5% | 1%
Cc1c(C(=O)/C=C/N(C)C)nnn1-c1ccc(F)c(Cl)c1 | 76* | 2% | 33* | -6% | 3%
CS(=O)c1ccc(-c2nc(-c3ccc(F)cc3)c(-c3ccncc3)[nH]2)cc1 (centres undefined) | x | 0% | x | x | x
Cc1cccc(OCc2nc(C#N)c(NCc3ccc4c(c3)OCO4)o2)c1 | 56 | -6% | 42* | -125% | 7%
Nc1ccc(-c2nc3ccc(N)cc3s2)cc1 | 30 | 5% | 14* | -43% | 14µM*
CCCC[C@@H]1C[C@H]1C(NC(=O)c1ccccc1)c1ccc(C(F)(F)F)cc1 (some centres undefined) | x | -4% | x | x | x

Screening data as filed in PubChem.
